# HTT aggregate: reduces HttQ103-GFP aggregates in PC12 cells; actives 1.1% (n = 220,000); PC12 HttQ103-GFP aggregates, Acumen cytometry, 40 h; Potency, µM (titrated, usually from 46.1 µM), inactives show at the highest dose activity change, negative = inhibition, most hits filed as inhibitors; also: % is scaled to controls: 0 for no effect and ±100 for the full control effect; nearly all actives have a fitted effect of over 60% in size
#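 PC12 cells stably carrying ecdysone-inducible HTT exon 1 Q103–GFP were induced with tebufenozide (100 nM final) and treated with library compounds in titration. GFP aggregates in lysates were counted by laser scanning cytometry.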
# ATXN2 expr inh: reduces ATXN2 reporter expression in HEK-293 cells | HEK-293 ATXN2-luciferase reporter, luminescence, 24 h | Potency, µM (series often up to 57 µM), for the others: at the top dose activity change, negative = inhibition, hits mostly inhibitors | actives 0.72% (n = 360,000); also: % is scaled to controls: 0 for no effect and ±100 for the full control effect; nearly all actives have a fitted effect of over 55% in size
#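 ATXN2-luciferase reporter cells (luciferase flanked by upstream and downstream ATXN2 gene portions) were treated 24 h at 37 °C with compounds at up to 57 uM. SteadyGlo luminescence gave expression; GF-AFC fluorescence gave viability.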
# HTT cytoprotect: Huntington cell model cytoprotection by ATP luminescence; PC12 HTT-Q103 induced, cytoprotection, ATP luminescence, 40 h; actives 0.14% (n = 230,000); Potency, µM (top dose mostly 56.4 µM), without a hit: cytoprotection (ATP increase), actives largely listed as activators; also: % of control where 0% means no effect; nearly all actives have a fitted effect of over 45% in size
#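 ATP quantification (ATPlite) reports survival of PC12 cells in which tebufenozide, 100 nM final, switches on Htt exon 1 with 103 glutamines linked to GFP; compounds are titrated.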
# HepG2 viability: kills HepG2 cells in TGF-b inhibitor counter-screen; AID 588856; HepG2 CAGA-GFP viability, ATP luminescence, 18 h; actives 0.76% (n = 410,000); Potency, µM (series often up to 46.1 µM), inactives show at the highest dose activity change, negative = cytotoxicity, usual class: cytotoxic
#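 CellTiter-Glo luminescence gave cytotoxicity after 18 hours at 37 degrees C. The cells were HepG2 CAGA-GFP in 1% FBS DMEM, stimulated with 500 pg/mL TGF-beta after compound addition. %Activity was normalised to no-cell wells (complete cell-killing) and DMSO (no toxicity), and curves were fitted and classified.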
# TGFb inhibitor: blocks TGF-b signaling. HepG2 CAGA-GFP TGF-b/SMAD3 reporter, GFP fluorescence, 18 h; TGF-beta stimulated, 500 pg/mL final. Potency, µM (top dose mostly 46.1 µM), inactives show at the top dose activity, negative = inhibition, usual class: inhibitors. actives 1.2% (n = 410,000); also: % is scaled to controls: 0 for no effect and ±100 for the full control effect; nearly all actives have a fitted effect of over 65% in size
#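 Read-out: total well GFP (ex488/em500-530) summed from mean per-cell fluorescence. Cells: HEPG2 CAGA-GFP, 1% FBS DMEM, 18 h at 37 degrees C with 500 pg/mL final TGF-beta. Unstimulated wells served as the full-inhibition control; stimulated DMSO wells = 0%.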
# ATXN viability: viability counter-screen for ATXN expression inhibitors; S2 cells (HEK-293 line with an ATXN2-luciferase reporter) viability, CellTiter-Fluor protease fluorescence, 24 h; Potency, µM (series often up to 56.7 µM), usual class: cytotoxic; actives 0.49% (n = 400,000); also: nearly all actives have a fitted effect of over 40% in size
# Starred values were filed as active, the others as inactive; i = inactive; u = inconclusive; x = no result given; ! = a repeat was not active; [ ] = another dose, or the depositor's remark. Shown are actives, neighbours in structure and some others; about 2.8% of the full set was active somewhere. Calls follow the shape of the dose curve; as a rule, active = well fitted curve in the direction sought with a large enough effect; inconclusive = small, poorly fitted or top-dose-only effect, or another doubt; inactive = no such curve, though single readings can be large; an effect the other way counts as inactive or inconclusive. Potency is read from the fitted curve at half-maximal effect.
SMILES,HTT aggregate,ATXN2 expr inh,HTT cytoprotect,HepG2 viability,TGFb inhibitor,ATXN viability
COc1ccc(-c2c(C3C4C=CCCC4(C)C(=O)N3Cc3ccccc3)ccc3ccccc23)cc1 (stereo not drawn),x,x,x,0%,-13%,x
COc1ccccc1C(CCNCc1ccccc1)c1ccc(OC(C)C)cc1 (stereo not drawn),x,28µM*,x,13µM*,u,u
O=C1C=C(c2ccc(Cl)c(C(F)(F)F)c2)C[C@@H](c2ccc(Cl)cc2)C1,x,-16%,x,-45%,14µM*,i
O=C(CCCOc1ccc(Cl)cc1)N1CCCCC1,-18%,38%,-6%,-20%,-11%,i
O=C(Cc1cccc2ccccc12)Nc1ccc(Br)cc1C(=O)O,x,x,x,14µM*,-23%,x
CCC(NC(=O)Nc1nnc(C(F)(F)F)s1)(C(F)(F)F)C(F)(F)F,1.6µM*,8.9µM*,-73%,-40%,u,x
Cc1nc2c(OCc3ccc(C(F)(F)F)cc3)cccn2c1N(C)CC1CC1,x,35µM*,x,10µM*,11µM*,22µM*
CCOc1ccc(N2C(=O)c3n[nH]c(-c4cccs4)c3C2c2cccc(F)c2)cc1 (stereo not drawn),x,u,x,11µM*,u,x
COc1ccc(-c2cc(C(F)(F)F)nc(S(=O)(=O)CCCC(=O)Nc3cccc(O)c3)n2)cc1OC,u,-98%,-174%,5.6µM*,3.5µM*,x
CN1CCN(CCC(=O)N/N=C/c2ccccc2F)CC1,-8%[9.22 µM],9%,16%[10 µM],-1%,1%,i
O=C(N/N=C/c1cccs1)c1n[nH]c2c1CCCC2,14%[9.22 µM],15µM*,-46%[10 µM],-46%,6%,i
Cc1ccc(Cn2cnc3c(cnn3C(C)(C)C)c2=O)cc1F,x,x,x,-74%,-15%,x
COc1ccc(OCc2cccc(C(=O)Nn3cc([N+](=O)[O-])cn3)c2)cc1,-5%,1µM*,11%[10 µM],-3%,-19%,i
CCCCCc1c(C)nc(NCc2ccccc2)[nH]c1=O,32µM*,1%,-13%[0.074 µM],-34%,u,i
C[C@@H](Cc1ccccc1)Nc1ncnc2c1ncn2[C@@H]1O[C@@H](CO)[C@H](O)[C@@H]1O,x,x,3%[1.9 µM],x,x,x
COc1ccc(C2Oc3ccccc3C3=C2C(c2cccs2)n2ncnc2N3)cc1 (stereo not drawn),-25%,-28%,-49%,-20%,6%,i
CC1(C)OC(=O)C2(Cc3cc([N+](=O)[O-])ccc3N3CCCCCC32)C(=O)O1 (stereo not drawn),x,x,x,5%,2%,x
Cc1ccc(SC[C@H](C)CN2CC[C@H](O)CCC2=O)cc1,x,x,x,-14%,-3%,x
CC(C)OP(=O)(OC(C)C)/C(C=O)=N\Nc1ccc([N+](=O)[O-])cc1,10%[9.22 µM],x,14%[10 µM],-81%,u,28µM*
CC(C)=CCn1cnc2c1C(NOCc1ccccc1)=NCN2,x,x,-36%,x,x,x
CC(O)CN1C(=O)C(CC(=O)Nc2ccc(Cl)cc2)SC1=Nc1ccccc1 (stereo not drawn),14%,u,17%,-67%,11µM*,u
C=CCOC(=O)C1=C(C)NC(SCC)=C(C#N)C1c1ccc(Cl)cc1 (stereo not drawn),u,16µM*,-55%,-86%,13µM*,u
Cc1ccc(-c2nnc(Nc3ccc(O)cc3)c3ccccc23)cc1S(=O)(=O)N1CCN(C)CC1,x,u,x,-21%,10µM*,u
CCc1ccccc1N(C)C,x,x,x,1%,u,x
CN(CCOc1ccccc1)CC(=O)Nc1ccc([N+](=O)[O-])cc1Cl,19%,-10%,-1%,-82%,11µM*,i
SMILES,HTT aggregate,ATXN2 expr inh,HTT cytoprotect,HepG2 viability,TGFb inhibitor,ATXN viability
CC(=O)NC(c1ccco1)c1cc(Cl)c2cccnc2c1O (stereo not drawn),x,8.9µM*,x,-37%,u,u
S=C(NCc1ccccc1)NC1CCSc2ccccc21 (stereo not drawn),x,-16%,x,-28%,13µM*,i
O=C1c2ccccc2-c2onc3c(NCCO)cc(NC4CCCCC4)c1c23,x,u,x,-41%,11µM*,u
OC[C@H]1O[C@@H](OCCc2ccc(O)cc2)[C@H](O)[C@@H](O)[C@H]1O,x,-18%,x,x,x,i
O=[N+]([O-])c1ccc(S(=O)(=O)N2CCN(c3nc(-c4cccs4)nc4ccccc34)CC2)cc1,x,x,x,1%,5%,x
CCOc1ccc(CCN2C(=S)N([C@@H](Cc3ccccc3)CN3CCCC3CN3C(=S)NC[C@@H]3Cc3ccccc3)C[C@@H]2Cc2ccc(O)cc2)cc1 (stereo partly drawn),x,-2%,x,x,x,u
O=C(CS(=O)Cc1ccco1)NCC=CCOc1cc(CN2CCCCC2)ccn1 (stereo not drawn),4%,63%,15%,x,x,x
CCN(CCO)CCCOc1ccc2c(Nc3cc(CC(=O)Nc4cccc(F)c4)[nH]n3)ncnc2c1,x,1%,x,x,x,x
Cn1c2ccccc2c2c3c(c4c5ccccc5n(CCC#N)c4c21)CNC3=O,x,6.9µM*,-80%,x,x,x
C/C(=N\NC(=O)c1ccc(CN(C)S(=O)(=O)c2ccc(C)cc2)cc1)c1ccc(OC(F)F)cc1,-8%,u,2%[10 µM],1%,u,u
CC(OC(=O)C1CC1)C(=O)Nc1ccc([N+](=O)[O-])cc1Cl (stereo not drawn),-5%,x,3.5µM*,-1%,5%,i
COCc1[nH]nc2c1C(c1ccc(OC)c(OC)c1)C(C#N)=C(N)O2 (stereo not drawn),0%,-3%,17%,1%,11%,i
O=C(CNC(=O)c1ccccc1Br)N/N=C/c1ccccc1O,10µM*,u,-108%,-35%,u,x
CN(C)S(=O)(=O)Nc1ccccc1C(N)=O,3.5µM*,5%,-7%,-8%,-1%,i
CC(=O)c1ccc(-n2cc(-c3ccc(C(C)(C)C)cc3)[n+]3c2SCCC3)cc1,10µM*,-25%,-49%,-8%,0%,i
Cc1cccc(C)c1-n1nnnc1C(c1ccccc1)N1CCN(C/C=C/c2ccccc2)CC1 (stereo not drawn),x,-20%,x,5%,u,i
NC(COCc1ccccc1)c1csc(NC(=O)Nc2cccc(C(F)(F)F)c2)n1 (stereo not drawn),x,u,x,-106%,14µM*,x
Cc1ccc(CNc2ncnc(N)c2[N+](=O)[O-])cc1,4.5µM*,1%,6%,3%,4%,i
COc1ccc(OCC(=O)c2c[nH]c3ccccc23)cc1,-17%,6%,-85%,-17%,-7%,i
Cc1c(CCOC(=O)CC23CC4CC(CC(C4)C2)C3)sc[n+]1Cc1ccccc1,11µM*,4%,-60%,-22%,-1%,i

# Source: PubChem
